PAX8 reporter – inhibitors of PAX8 transcriptional activity in RMG-I cells | RMG-I TPO-luciferase reporter, SteadyGlo, 24 h | 360,000 tested, 1.2% active | inhibition, % at 12.6 µM;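 active = mean replicate inhibition at least 60% with every replicate also reaching 60%; inconclusive = only one of the two criteria is met; inactive = mean below 60% and not all replicates reaching 60%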;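 also: luciferase light reporting Pax8 driven TPO promoter activity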
CF NFkB inh – inhibitors of cystic fibrosis induced NF-kB. inhibition, % at 5 µM. KKLEB NF-kB-GFP reporter, PAF-induced, GFP fluorescence overnight. 360,000 tested, 0.86% active. AID 588850;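 active = at least 50% inhibition at 5 µM, scaled per plate between neutral and stimulator controls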;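 also: PAF is a Pseudomonas aeruginosa culture filtrate used as stimulus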
EWS-Fli inh – EWS/Fli transcriptional activity inhibition. A673 NR0B1-luciferase reporter, viability-normalised. inhibition, % at 12.6 µM. 350,000 tested, 0.67% active. AID 651661;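 active = mean inhibition of at least 50% after viability correction, with every replicate also passing that limit; inconclusive = mean reaches 50% but only one of two replicates passes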;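 also: firefly luciferase signal divided by Alamar Blue viability fluorescence both relative to DMSO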
HIF-2a block – blocks HIF-2a reporter activity | 786-0 RCC cells HIF-2a reporter, luciferase luminescence, overnight | inhibition, % at 18.8 µM | 360,000 tested, 0.72% active | AID 624352;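 active = inhibition of the luminescence signal of 40% or more relative to plate controls, in a single-dose primary screen at 18.75 µM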
KKLEB cytotox – reduces viability of KKLEB cystic fibrosis airway cells. 360,000 tested, 0.36% active. AID 602141. KKLEB CF airway cells viability, ATPlite luminescence, overnight; active compounds read low; cells stimulated with P. aeruginosa culture filtrate. activity change (cytotoxicity), % at 5 µM;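 active = corrected activity change at or below -50% at 5 µM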
Hits are given with their value; ! = a repeat was not active. In the library only some 2.1% were active in any assay of this set; here they are far more common.

What do the screens show for `COc1ccc(CNc2oc(COc3ccc(Cl)cc3)nc2C#N)cc1`?
CF NFkB inh: inactive; HIF-2a block: inactive; KKLEB cytotox: inactive

What do the screens show for `CCN1CCN(CCCNC(=O)c2ccc3c(c2)NC(=O)/C(=C\c2cccc(C)c2)S3)CC1`?
PAX8 reporter: inactive; CF NFkB inh: inactive; EWS-Fli inh: 60; HIF-2a block: inactive; KKLEB cytotox: inactive

What do the screens show for `Cc1cccc(NC(=O)CN2CCN(CC(=O)Nc3cccc(C)c3)CC2)c1`?
CF NFkB inh: inactive; HIF-2a block: inactive; KKLEB cytotox: -54.6

Results for COc1ccc(S(=O)(=O)Nc2cccc(-c3ccc4nncn4n3)c2)cc1F ?
PAX8 reporter: inactive; CF NFkB inh: inactive; EWS-Fli inh: 56.4; HIF-2a block: inactive; KKLEB cytotox: inactive

Results for O=C(c1cnccn1)N1CC(=O)N2[C@H](CO)[C@H](c3ccc(C#CC4CC4)cc3)[C@H]2C1 ?
EWS-Fli inh: inactive

Results for COc1ccccc1-c1ccc(C2[C@H]3CNC[C@@H]2N3C(=O)Nc2ccccc2Cl)cc1 (stereo partly specified) ?
PAX8 reporter: inactive; EWS-Fli inh: 62

How did O=C(C[C@@H]1C=C[C@@H](NC(=O)NC2CCCCC2)[C@@H](CO)O1)NCc1ccccc1 do in these assays?
PAX8 reporter: inactive; EWS-Fli inh: inactive

What do the screens show for `C[C@H]1CN([C@@H](C)CO)C(=O)Cc2cc(NC(=O)Nc3ccc(C(F)(F)F)cc3)ccc2O[C@H]1CN(C)C(=O)NC1CCCCC1`?
PAX8 reporter: 78; EWS-Fli inh: inactive

Results for CCCC(=O)N(Cc1cc(=O)[nH]c2ccccc12)c1cccc(C)c1 ?
PAX8 reporter: inactive; CF NFkB inh: inactive; EWS-Fli inh: inactive; HIF-2a block: inactive; KKLEB cytotox: inactive

What do the screens show for `C[C@H](O)C#Cc1cnc2c(c1)C(=O)N([C@@H](C)CO)C[C@@H](C)[C@H](CN(C)Cc1ccc(-c3ccccc3)cc1)O2`?
PAX8 reporter: 72; EWS-Fli inh: inactive

How did CN(C[C@@H]1N[C@@H](CO)[C@@H]1c1ccc(-c2cccc(F)c2)cc1)S(C)(=O)=O do in these assays?
PAX8 reporter: inactive; EWS-Fli inh: inactive

Results for O=C(Nc1ccc(Cl)c(Cl)c1)Nc1nnc(-c2ccncc2)s1 ?
PAX8 reporter: inactive; CF NFkB inh: 75.7; HIF-2a block: inactive; KKLEB cytotox: -56.3

What do the screens show for `CC1CC2C3CCC4=CC(=O)CCC4(C)C3CCC2(C)C1(O)C(=O)CO` (stereo unspecified)?
PAX8 reporter: inactive; CF NFkB inh: 53; EWS-Fli inh: inactive; HIF-2a block: inactive; KKLEB cytotox: inactive

What do the screens show for `Cc1ccc(NC(C(=O)c2ccccc2)c2ccccc2)cc1` (stereo unspecified)?
PAX8 reporter: 80; CF NFkB inh: inactive; EWS-Fli inh: inactive; HIF-2a block: inactive; KKLEB cytotox: inactive

How did COc1ccc(C(=O)c2coc3c2C(=O)C(=O)c2ccccc2-3)cc1 do in these assays?
PAX8 reporter: inactive; CF NFkB inh: inactive; EWS-Fli inh: inactive; HIF-2a block: inactive; KKLEB cytotox: inactive

Results for CC12C=CC(=O)C=C1CCC1C2CCC2(C)C(C(=O)CO)CCC12 (stereo unspecified) ?
PAX8 reporter: inactive; CF NFkB inh: inactive; EWS-Fli inh: inactive; HIF-2a block: inactive; KKLEB cytotox: inactive

Results for C[C@@H]1CCCCO[C@@H](CN(C)Cc2ccc3c(c2)OCO3)[C@H](C)CN([C@@H](C)CO)C(=O)c2cc(NS(=O)(=O)c3ccc(Cl)cc3)ccc2O1 ?
PAX8 reporter: inactive; EWS-Fli inh: inactive

What do the screens show for `Cc1noc(C)c1S(=O)(=O)N(C)C[C@@H]1Oc2c(NC(=O)c3nc4ccccc4s3)cccc2C(=O)N([C@H](C)CO)C[C@@H]1C`?
EWS-Fli inh: inactive

What do the screens show for `COC1=C(Br)C(=O)c2ncccc2C1=O`?
PAX8 reporter: inactive; CF NFkB inh: inactive; EWS-Fli inh: inactive; HIF-2a block: 72; KKLEB cytotox: inactive

What do the screens show for `O=C(COC(=O)[C@H](Cc1c[nH]c2ccccc12)NC(=O)c1cccs1)NCc1ccccc1`?
PAX8 reporter: 65.6; CF NFkB inh: inactive; EWS-Fli inh: inactive; HIF-2a block: inactive; KKLEB cytotox: inactive

Results for COc1ccc(S(=O)(=O)Nc2ccc3c(c2)CC(=O)N([C@H](C)CO)C[C@H](C)[C@@H](CN(C)S(=O)(=O)c2ccc(C)cc2)O3)cc1 ?
PAX8 reporter: inactive; EWS-Fli inh: inactive

What do the screens show for `Cc1ccc(C(=O)O/N=C(\N)c2ccccc2)c(Cl)c1`?
PAX8 reporter: inactive; CF NFkB inh: inactive; EWS-Fli inh: 75; HIF-2a block: inactive; KKLEB cytotox: inactive

How did O=[N+]([O-])c1ccc(NN=Cc2cccc3ccccc23)nc1 do in these assays?
PAX8 reporter: inactive; CF NFkB inh: inactive; EWS-Fli inh: inactive; HIF-2a block: inactive; KKLEB cytotox: inactive

What do the screens show for `O=C(C1CCCC1)N1C[C@H]2[C@@H](c3ccccc31)[C@@H](CO)N2C(=O)Nc1cccc(F)c1`?
PAX8 reporter: inactive; EWS-Fli inh: inactive

What do the screens show for `COc1ccc(Nc2nc(N)c(C(=O)c3ccc(OC)cc3)s2)cc1`?
PAX8 reporter: inactive; CF NFkB inh: 53; EWS-Fli inh: inactive; HIF-2a block: inactive; KKLEB cytotox: inactive

How did CNC[C@H]1Oc2c(NC(=O)c3nc4ccccc4s3)cccc2C(=O)N([C@H](C)CO)C[C@@H]1C do in these assays?
PAX8 reporter: 61; EWS-Fli inh: 58

How did CCc1cc(OCCN(C)C)ccc1Cl do in these assays?
PAX8 reporter: inactive; CF NFkB inh: inactive; EWS-Fli inh: inactive; HIF-2a block: inactive; KKLEB cytotox: inactive

Results for COc1ccc(N(C(=O)c2cnccn2)C(C(=O)NC2CCCCC2)c2ccc(Cl)cc2)cc1 (stereo unspecified) ?
CF NFkB inh: inactive; HIF-2a block: inactive; KKLEB cytotox: inactive

How did CCCCC[C@H](O)/C=C/[C@H]1CCC(=O)[C@@H]1CCCCCCC(=O)N1CCCCC1CO (stereo partly specified) do in these assays?
PAX8 reporter: 70.0; CF NFkB inh: inactive; EWS-Fli inh: inactive; HIF-2a block: inactive; KKLEB cytotox: inactive

Results for C[C@H]1CCCCO[C@H](CN(C)Cc2ccc(C(F)(F)F)cc2)[C@@H](C)CN([C@@H](C)CO)C(=O)c2cc(NC(=O)Nc3ccc4c(c3)OCO4)ccc2O1 ?
PAX8 reporter: inactive; EWS-Fli inh: inactive

How did Cc1cccc(C(=O)OCC(=O)N2CCN(C(=O)c3ccco3)CC2)c1O do in these assays?
PAX8 reporter: inactive; CF NFkB inh: inactive; EWS-Fli inh: inactive; HIF-2a block: inactive; KKLEB cytotox: inactive

How did COc1ccc(S(=O)(=O)Nc2ccc3c(c2)C(=O)N([C@@H](C)CO)C[C@H](C)[C@@H](CN(C)S(=O)(=O)c2c(C)noc2C)OCCCC[C@H](C)O3)cc1 do in these assays?
PAX8 reporter: inactive; EWS-Fli inh: inactive

How did C[C@@H]1CN([C@@H](C)CO)C(=O)Cc2cc(NS(=O)(=O)c3ccccc3)ccc2O[C@H]1CN(C)C(=O)NC1CCCCC1 do in these assays?
PAX8 reporter: inactive; EWS-Fli inh: inactive

How did Cc1ccc(S(=O)(=O)N(C)C[C@@H]2Oc3c(NC(=O)c4ccc(-c5nccs5)cc4)cccc3C(=O)N([C@@H](C)CO)C[C@@H]2C)cc1 do in these assays?
PAX8 reporter: 95; EWS-Fli inh: inactive
